For 31 compounds, GFP signal change (wild-type ribosome), OD600 change and RFP signal change results are on record in PubChem BioAssay AID720706 (Broad Institute, 2013).

The campaign covered roughly 350,000 compounds. About 5,500 (1.6%) were called active.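 Rule for the calls: active = significant combined selectivity score with lowered wild-type GFP, culture density cut under 30%, mutant RFP and density less affected; inactive = any of these conditions unmet.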 Shown is part of a subset that was picked to be rich in actives.

This assay is described as follows: reduced GFP signal of wild-type E. coli, primary screen, bacterial rRNA inhibitor project, GFP/RFP fluorescence, OD600, single point (AID 720706). As to conditions: E. coli WT GFP vs humanized-ribosome RFP mutants, 24 h; GFP signal change (wild-type ribosome): stronger effect = lower value, DMSO median 0, no signal -100; OD600 change: measured here: OD600 growth, DMSO median 0, no signal -100; RFP signal change: measured here: RFP humanized mutant strains, DMSO median 0, no signal -100, concentration not given here.
As for `O=C(CCc1ccccc1)Nc1ncc([N+](=O)[O-])s1`, the GFP signal change (wild-type ribosome) is -42.5% (active), the OD600 change was -20.7% and the RFP signal change amounted to 2.67%.
For `COc1ccc(NC(=O)Nc2ccc3c(c2)CC(=O)N([C@H](C)CO)C[C@H](C)[C@H](CN(C)S(=O)(=O)c2ccccc2)O3)cc1` the same measures were 0.245% (inactive), -2.9% and 0.358%.
The matching figures for `Cc1nc2ccc(NC(=O)c3cccc(S(=O)(=O)N4CCOCC4)c3)cc2s1`: -8.91% (inactive), -4.27% and -0.693%.
For `CC(=O)N(C)C[C@@H]1Oc2ccc(N)cc2CC(=O)N(C)C[C@H]1C` the same measures were 1.8% (inactive), 0.888% and -1%.
Take `Cc1ccc(F)c(NC(=O)CCOc2ccccc2C)c1`: the GFP signal change (wild-type ribosome) was -19.4% (active), the OD600 change was -1.12% and the RFP signal change was 1.17%.
In the case of `O=C(NCCCN1CCN(c2ccc(F)cc2)CC1)Nc1ccc([N+](=O)[O-])cc1`, the GFP signal change (wild-type ribosome) is -23.1% (active), the OD600 change is -16.1% and the RFP signal change was 9.67%.
In the case of `COc1ccc(/C=C2\CCc3ccccc3C2=O)c(OC)c1OC`, the GFP signal change (wild-type ribosome) was -21.9% (active), the OD600 change came out at -16.9% and the RFP signal change turned out to be -4.31%.
The matching figures for `CC(=O)Nc1ccc(C=CC(=O)c2ccc([N+](=O)[O-])cc2)cc1`: 5.97% (inactive), 7.9% and -0.138%.
For `O=C(NCc1nnnn1-c1ccc(Cl)cc1)c1ccc2c(c1)OCO2` the same measures were 5.87% (inactive), 4.9% and -2.26%.
Turning to `COCCNc1nc(NCc2ccc(NC(C)=O)cc2)c2sccc2n1`, the GFP signal change (wild-type ribosome) was 31.4% (inactive), the OD600 change was 15.7% and the RFP signal change worked out at 6.28%.
The matching figures for `CC1CC2=C(CC1/C=N/NC(N)=S)C(C)(C)CCC2` (stereo not drawn): -18.2% (active), 0.8% and -0.09%.
For `O=C(C[C@H]1CC[C@@H]2[C@H](COC[C@@H](O)CN2Cc2cccc(-c3ccncc3)c2)O1)N1CCOCC1` the same measures were -1.04% (inactive), 0.357% and -4.81%.
`COc1ccccc1C1/C(=C(/O)c2ccc(C)cc2)C(=O)C(=O)N1Cc1ccco1` (stereo not drawn): the GFP signal change (wild-type ribosome) was 6.88% (inactive), the OD600 change came to 7.9% and the RFP signal change came out at 1.73%.
Turning to `O=C(c1cccc(F)c1)N1CCN(c2ccc([N+](=O)[O-])c3cccnc23)CC1`, the GFP signal change (wild-type ribosome) is -17.8% (active), the OD600 change came out at -11% and the RFP signal change was 4.41%.
For `Cc1cccc(N2C(=O)SC(N(CC(=O)O)c3cccc(C)c3)C2=O)c1` (stereo not drawn) the same measures were 2.86% (inactive), 2.55% and 2.75%.
With `COc1ccc(CC2(CO)CCN(Cc3cnn(C)c3)CC2)cc1`, the GFP signal change (wild-type ribosome) was 25.9% (inactive), the OD600 change is 13% and the RFP signal change worked out at 1.82%.
The matching figures for `O=C(N/N=C/c1ccccn1)c1cccc(NC(=O)c2ccc(Cl)cc2)c1`: -12.4% (inactive), -9.16% and -2.65%.
For `CCC(=O)N1CC2(CN(C(=O)Nc3ccccc3F)C2)c2c([nH]c3cc(OC)ccc23)[C@H]1CO`, the GFP signal change (wild-type ribosome) is -3.51% (inactive), the OD600 change was determined as -1.81% and the RFP signal change was 1.22%.
The matching figures for `Cc1onc(-c2ccccc2Cl)c1C(=O)OCC(=O)c1ccccc1`: -21.5% (active), 3.35% and -2.14%.
For `Clc1ccc(C[n+]2cc(-c3ccccc3)n3c2CCC3)cc1` the same measures were 2.79% (inactive), -1.72% and -0.921%.
With `O=C(Nc1cccc(Cl)c1)N1C[C@@H]2[C@H](c3ccccc31)[C@H](CO)N2C(=O)C1CC1`, the GFP signal change (wild-type ribosome) is -55.8% (inactive), the OD600 change was -75.7% and the RFP signal change was -10.1%.
For `CCN(CC)CCNC(=O)c1ccc(NC(=O)c2c(F)cccc2Cl)cc1` the same measures were 7.17% (inactive), -3.78% and -0.531%.
For `COc1ccc(C(=O)CC(=O)c2ccc(C)cc2)c(O)c1`, the GFP signal change (wild-type ribosome) was -49% (inactive), the OD600 change was determined as -75.2% and the RFP signal change is -24.9%.
As for `O=C(C1CCC1)N1CC(=O)N2[C@@H](CO)[C@@H](c3ccc(C#Cc4cccc(F)c4)cc3)[C@@H]2C1`, the GFP signal change (wild-type ribosome) is -59.7% (inactive), the OD600 change amounted to -79.3% and the RFP signal change was found to be -12.2%.
Regarding `CN1CCN(c2ccc(NC(=O)c3ccc4c(c3)OCCO4)cc2Cl)CC1`, the GFP signal change (wild-type ribosome) was 3.42% (inactive), the OD600 change is 2.75% and the RFP signal change is -7.15%.
As for `CCCCCn1nnnc1-c1nc2cc3ccccc3cc2[nH]c1=O`, the GFP signal change (wild-type ribosome) was -19.2% (active), the OD600 change was -5.54% and the RFP signal change was 8.22%.
As to `CO[C@@H]1CN(C)C(=O)c2ccc(NC(=O)NC(C)C)cc2OC[C@@H](C)N(C)C[C@H]1C`, the GFP signal change (wild-type ribosome) was 2.58% (inactive), the OD600 change was 9.18% and the RFP signal change was 2.18%.
For `CCCNC(=O)C[C@H]1CC[C@H]2[C@@H](COC[C@H](O)CN2C(=O)Nc2c(C)noc2C)O1` the same measures were -3% (inactive), 7.33% and -4.75%.
For `O=C(NCc1ccc2c(c1)OCO2)c1c(O)nc2sccn2c1=O` the same measures were 9.79% (inactive), 1.77% and 0.304%.
With `CN1c2ccc(-c3ccccc3F)cc2[C@@H]2[C@@H](CCN2C(=O)CN2CCOCC2)[C@H]1CO`, the GFP signal change (wild-type ribosome) is -2.46% (inactive), the OD600 change is -0.94% and the RFP signal change was -0.302%.
`O=C(C[C@H]1C[C@@H]2c3cc(NS(=O)(=O)c4ccc(F)cc4)ccc3O[C@@H]2[C@H](CO)O1)NCc1cccc(F)c1`: the GFP signal change (wild-type ribosome) was 0.64% (inactive), the OD600 change is -2.85% and the RFP signal change was 2.59%.
